For 6 compounds, composite z-score, composite Z-score and z-score results are on record in PubChem BioAssay.

For one assay, the target named is Albumin (Bos taurus) (UniProt P02769). Put plainly: bovine serum albumin binders on microarray, profiling panel, artefact control for SMM control protein annotation, biochemical, small-molecule microarray, Alexa647 label, 635/667 nm fluorescence (AID 1118).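 Also: score merges 667 nm emission intensity and signal-to-noise per printed compound spot.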 The conditions noted are these: BSA-A647 binding, fluorescence 635 nm, higher = more signal.
Assay [1] can be described thus: small-molecule microarray binders of probe aXIP, primary screen, biochemical, NeuroSMM set, 635/667 nm fluorescence (AID 1119).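 Also: probe is the protein aXip251-270 applied at 1 µg/mL to compound-printed slides; binding of probe to printed compounds measured as 667 nm fluorescence plus signal to noise.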 The conditions noted are these: higher = more signal, called active from +8 up or from −8 down.
A short description of assay [2]: small-molecule binders of probe aNOTCH3, primary screen, biochemical, small-molecule microarray, 635/667 nm fluorescence (AID 1120).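 Also: probe is a biotin-tagged antibody raised against NOTCH3 rather than NOTCH3 protein; score merges spot fluorescence near 667 nm with spot signal to noise.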 The conditions noted are these: higher = more signal.
The nature of assay [3]: small-molecule binders of probe aNOTCH2, primary screen, biochemical, small-molecule microarray, 635/667 nm fluorescence (AID 1121).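 Also: score merges feature fluorescence read at 667 nm with its signal to noise.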 The conditions noted are these: higher = more signal.
The target of assay [4] is Carbonic anhydrase 2 (Homo sapiens) (UniProt P00918). Put plainly: CAII small-molecule binders, profiling panel, biochemical, small-molecule microarray, Alexa647-labelled CAII (AID 1122). The conditions noted are these: CAII-A647 binding fluorescence, higher = more signal.
A short description of assay [5]: COS7 lysate on small-molecule microarray, probe aHis, 635 nm (AID 1123).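 Also: z-score combines 667nm fluorescence intensity with signal-to-noise per printed compound spot.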 The conditions noted are these: COS7 cell lysate, fluorescence, higher = more signal.
A short description of assay [6]: compound binding in COS7 lysate, probe aLAP1, primary screen, cell lysate, small-molecule microarray (AID 1124).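 Also: lysate comes from COS7 cells expressing LAP1 and is applied at 0.3 µg/mL; score merges spot fluorescence near 667 nm with signal-to-noise over triplicate slides.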 The conditions noted are these: probe aLAP1, fluorescence, higher = more signal.
The subject of a further assay is Sam68 (KHDRBS1). Put plainly: Sam68 small-molecule binders, primary screen, biochemical, small-molecule microarray, 635 nm fluorescence (AID 1125).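 Also: score merges 667 nm channel intensity with signal to noise over triplicate slides.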 The note with it: small-molecule microarray binding, higher = more signal.
The test system of assay [7] is Chordin-like protein 2 (CHRDL2). Put plainly: CHRDL2 small-molecule binders, primary screen, biochemical, small-molecule microarray, 635 nm fluorescence (AID 1126).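 Also: printed compound slides probed with Chrdl2 protein at 4 µg/mL for 1 h at 4 C; score merges 667 nm emission intensity with signal to noise over three replicate slides.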 The note with it: small-molecule microarray binding, fluorescence 635 nm; higher = more signal.
Assay [8] concerns the target Concanavalin-A (Canavalia ensiformis) (UniProt P02866). Put plainly: ConA small-molecule binders, primary screen, artefact control for SMM control protein annotation, biochemical, small-molecule microarray, Alexa647 label, 635 nm (AID 1127).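 Also: z combines 667 nm emission intensity with signal-to-noise across three replicate slides.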 The conditions noted are these: ConA-A647 binding fluorescence, higher = more signal.
Assay [9] is described as follows: anti-His antibody binders, primary screen, artefact control for SMM control protein annotation, biochemical, small-molecule microarray, 635 nm fluorescence (AID 1128).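 Also: score merges feature fluorescence with signal-to-noise for each printed compound spot.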 The conditions noted are these: anti-His Alexa647 antibody binding, higher = more signal.
The subject of assay [10] is Human papillomavirus type 1a E7 protein (residues 1-88). Put plainly: HPV1a E7 small-molecule binders, primary screen, biochemical, small-molecule microarray, residues 1-88, 635 nm (AID 1129). The note with it: small-molecule microarray binding, fluorescence 635 nm; higher = more signal.
Assay [11] addresses Focal adhesion kinase 1 (Homo sapiens) (UniProt Q05397). Put plainly: small-molecule microarray binders of FAK, primary screen, biochemical, 635/667 nm fluorescence, BSA, DTT (AID 1130).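 Also: composite of spot emission at 667 nm and signal to noise over triplicate slides.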 The conditions noted are these: PTK2 binding, 635 nm fluorescence, higher = more signal.
The test system of assay [12] is Fibrinogen (Alexa647-labelled). Put plainly: fibrinogen binders on compound microarrays, profiling panel, artefact control for SMM control-protein annotation, biochemical, small-molecule microarray, 635/667 nm fluorescence (AID 1131).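 Also: z-score merges 667 nm fluorescence with per-spot signal-to-noise over triplicate slides.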 The conditions noted are these: fibrinogen-A647 binding fluorescence, higher = more signal.
Assay [13] addresses Follistatin (Homo sapiens) (UniProt P19883). Put plainly: follistatin binders on small-molecule microarrays, primary screen, biochemical, small-molecule microarray, 635/667 nm fluorescence (AID 1132). The conditions noted are these: FST binding, 635 nm fluorescence, higher = more signal.
The target in assay [14] is Fibroblast growth factor 2 (Homo sapiens) (UniProt P09038). Put plainly: FGF2 binders on small-molecule microarrays, primary screen, biochemical, small-molecule microarray, 635/667 nm fluorescence (AID 1133). The conditions noted are these: small-molecule microarray binding, FGF2, fluorescence 635/667; higher = more signal.
Assay [15] can be described thus: mitochondrial membrane potential change in A549 cells, profiling panel, cell-based, JC-1 fluorescence, basal, 24 h, 100 nL (AID 1138).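 Also: A549 lung adenocarcinoma cells under basal conditions with no added stimulus; test concentration not given here.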 The conditions noted are these: higher = more signal.
A further assay concerns Lefty1. Put plainly: Lefty1 binders on small-molecule microarrays, primary screen, biochemical, small-molecule microarray, 635/667 nm fluorescence (AID 1139). The conditions noted are these: small-molecule microarray binding, fluorescence 635/667; higher = more signal.
Assay [16] concerns wheat germ agglutinin (Triticum aestivum), Alexa647-labelled. Put plainly: wheat germ agglutinin binders on compound microarrays, profiling panel, artefact control for SMM control-protein annotation, biochemical, small-molecule microarray, 635/667 nm fluorescence (AID 1140).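 Also: score merges 667 nm feature emission with signal to noise over triplicate slides.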 The note with it: WGA-A647 binding, 635 nm fluorescence, higher = more signal.
The target in assay [17] is Luciferin 4-monooxygenase (Photinus pyralis) (UniProt P08659). Put plainly: firefly luciferase enzyme inhibitors, primary screen, biochemical, luminescence, purified enzyme, 2006 set (AID 1141).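 Also: cell-free assay with purified firefly luciferase at 100 ng per well in PBS; test concentration not given here.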 The note with it: SteadyGlo luminescence, 30 min, higher = more signal, called active from +8 up or from −8 down.

The source made the active and inactive calls.

Albumin (Bos taurus), sequence (P02769 whole entry, looked up): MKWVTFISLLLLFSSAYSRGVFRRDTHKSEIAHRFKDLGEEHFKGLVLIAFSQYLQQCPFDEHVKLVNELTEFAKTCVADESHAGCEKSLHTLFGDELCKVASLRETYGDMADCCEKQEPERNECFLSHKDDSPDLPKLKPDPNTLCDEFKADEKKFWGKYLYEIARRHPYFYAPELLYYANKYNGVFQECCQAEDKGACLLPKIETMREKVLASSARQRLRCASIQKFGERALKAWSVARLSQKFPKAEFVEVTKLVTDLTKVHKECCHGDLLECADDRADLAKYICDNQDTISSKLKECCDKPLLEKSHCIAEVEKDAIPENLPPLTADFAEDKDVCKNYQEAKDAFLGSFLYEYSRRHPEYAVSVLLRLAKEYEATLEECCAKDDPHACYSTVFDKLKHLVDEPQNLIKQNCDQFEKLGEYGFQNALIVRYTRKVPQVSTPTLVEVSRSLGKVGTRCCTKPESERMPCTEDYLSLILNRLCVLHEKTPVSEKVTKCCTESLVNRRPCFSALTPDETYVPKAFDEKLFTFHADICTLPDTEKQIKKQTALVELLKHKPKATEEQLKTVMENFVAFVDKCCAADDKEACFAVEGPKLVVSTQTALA
Focal adhesion kinase 1 (Homo sapiens), sequence (Q05397 whole entry, looked up): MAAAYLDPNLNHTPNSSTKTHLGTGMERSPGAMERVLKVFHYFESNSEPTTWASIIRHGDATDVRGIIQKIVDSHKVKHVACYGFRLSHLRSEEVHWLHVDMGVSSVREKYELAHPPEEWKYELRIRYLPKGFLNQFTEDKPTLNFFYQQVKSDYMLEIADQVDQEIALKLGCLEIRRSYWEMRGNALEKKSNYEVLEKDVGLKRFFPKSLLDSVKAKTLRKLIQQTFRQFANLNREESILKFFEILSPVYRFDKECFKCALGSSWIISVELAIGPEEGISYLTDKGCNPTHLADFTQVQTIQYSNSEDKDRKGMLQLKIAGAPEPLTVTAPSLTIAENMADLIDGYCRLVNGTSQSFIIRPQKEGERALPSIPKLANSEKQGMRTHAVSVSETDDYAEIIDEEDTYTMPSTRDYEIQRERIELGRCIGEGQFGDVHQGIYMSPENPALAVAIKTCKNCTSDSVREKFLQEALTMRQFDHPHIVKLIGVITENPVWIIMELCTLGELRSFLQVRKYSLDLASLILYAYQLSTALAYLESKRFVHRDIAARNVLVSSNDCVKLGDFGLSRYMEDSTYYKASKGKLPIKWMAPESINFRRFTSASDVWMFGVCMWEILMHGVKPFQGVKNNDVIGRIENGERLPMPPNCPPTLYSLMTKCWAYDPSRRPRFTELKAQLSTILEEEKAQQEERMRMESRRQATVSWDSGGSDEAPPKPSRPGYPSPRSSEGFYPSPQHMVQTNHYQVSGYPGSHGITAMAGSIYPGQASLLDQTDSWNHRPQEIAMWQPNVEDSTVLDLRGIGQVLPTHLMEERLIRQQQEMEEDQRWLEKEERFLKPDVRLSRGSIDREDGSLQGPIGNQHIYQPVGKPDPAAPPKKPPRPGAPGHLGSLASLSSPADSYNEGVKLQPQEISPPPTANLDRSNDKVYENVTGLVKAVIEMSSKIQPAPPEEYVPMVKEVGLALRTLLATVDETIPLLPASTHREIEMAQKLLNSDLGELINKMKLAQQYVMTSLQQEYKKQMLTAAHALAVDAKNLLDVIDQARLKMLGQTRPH
Luciferin 4-monooxygenase (Photinus pyralis), sequence (P08659 whole entry, looked up): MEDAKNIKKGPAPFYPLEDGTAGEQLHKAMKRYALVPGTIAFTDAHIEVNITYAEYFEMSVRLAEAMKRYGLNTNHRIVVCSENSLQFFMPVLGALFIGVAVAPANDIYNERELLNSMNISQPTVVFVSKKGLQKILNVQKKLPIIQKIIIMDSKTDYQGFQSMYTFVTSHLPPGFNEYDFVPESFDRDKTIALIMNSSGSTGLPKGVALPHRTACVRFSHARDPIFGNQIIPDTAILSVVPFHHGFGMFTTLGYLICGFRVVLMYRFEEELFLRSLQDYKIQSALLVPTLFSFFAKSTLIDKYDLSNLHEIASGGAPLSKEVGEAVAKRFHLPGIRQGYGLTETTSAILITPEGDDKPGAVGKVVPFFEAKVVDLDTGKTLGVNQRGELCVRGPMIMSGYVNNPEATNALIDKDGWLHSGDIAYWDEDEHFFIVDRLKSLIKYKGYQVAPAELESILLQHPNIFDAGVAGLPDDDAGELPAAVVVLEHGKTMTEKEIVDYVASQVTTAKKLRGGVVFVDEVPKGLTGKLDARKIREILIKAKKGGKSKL
Concanavalin-A (Canavalia ensiformis), sequence (P02866 whole entry, looked up): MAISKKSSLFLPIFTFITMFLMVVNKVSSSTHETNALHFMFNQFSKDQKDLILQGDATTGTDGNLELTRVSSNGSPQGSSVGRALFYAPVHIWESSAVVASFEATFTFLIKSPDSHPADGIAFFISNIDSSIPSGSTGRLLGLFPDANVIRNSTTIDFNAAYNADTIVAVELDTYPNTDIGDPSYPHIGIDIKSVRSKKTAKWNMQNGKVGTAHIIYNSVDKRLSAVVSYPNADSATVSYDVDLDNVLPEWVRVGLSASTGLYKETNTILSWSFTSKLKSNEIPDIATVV
Follistatin (Homo sapiens), sequence (P19883 whole entry, looked up): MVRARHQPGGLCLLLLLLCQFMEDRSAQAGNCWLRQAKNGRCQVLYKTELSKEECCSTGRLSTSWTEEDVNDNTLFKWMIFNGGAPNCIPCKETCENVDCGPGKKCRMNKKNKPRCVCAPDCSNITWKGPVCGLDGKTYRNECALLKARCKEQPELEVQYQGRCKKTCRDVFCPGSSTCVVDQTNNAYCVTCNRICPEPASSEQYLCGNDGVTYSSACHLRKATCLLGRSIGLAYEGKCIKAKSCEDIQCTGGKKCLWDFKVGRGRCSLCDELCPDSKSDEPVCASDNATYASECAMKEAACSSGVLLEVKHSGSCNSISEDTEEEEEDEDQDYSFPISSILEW
Fibroblast growth factor 2 (Homo sapiens), sequence (P09038 whole entry, looked up): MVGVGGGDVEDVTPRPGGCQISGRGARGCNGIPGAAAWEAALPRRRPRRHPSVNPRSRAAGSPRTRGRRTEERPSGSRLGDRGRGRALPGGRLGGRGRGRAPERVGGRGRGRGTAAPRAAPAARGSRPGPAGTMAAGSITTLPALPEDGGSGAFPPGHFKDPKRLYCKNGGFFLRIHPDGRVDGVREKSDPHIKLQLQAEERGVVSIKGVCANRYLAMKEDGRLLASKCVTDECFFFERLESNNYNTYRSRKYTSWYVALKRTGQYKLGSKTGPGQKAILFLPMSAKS

Regarding `O=C1O[C@H](c2ccccc2)[C@H](c2ccccc2)N2[C@H]1[C@@H](C(=O)NC[C@H](O)c1ccccc1)[C@]1(C(=O)Nc3ccc(C#CC4(O)CCCCCC4)cc31)[C@H]2c1ccc(O)cc1`, the composite z-score in the assay with Albumin (Bos taurus) is 0.647; in assay [2] it was 0.246; in assay [3] it was -0.0404; in assay [4] it was 0.359; in assay [5], 0.892; in assay [6], 1.07. Moreover, the composite z-score with Sam68 (KHDRBS1) worked out at 1.33; in assay [7], 0.233; in assay [8], 1.12; in [9] it was 1.23; in [10], 0.843; in assay [11], 0.333. The composite z-score in assay [12] amounted to 0.574; in assay [13], 1.31; in assay [14], 1.01; in the assay on Lefty1, 0.873; in assay [16], 0.588. Besides, the composite Z-score in assay [1] is 0.601 (inactive). For the same compound, the z-score is -0.105 in assay [15] and -1.56 (inactive) in assay [17].

Take `C=C(COC)C(=O)CC[C@@H](OC(=O)c1ccccc1-c1ccccc1C(=O)O)c1cccc(OCCO)c1`: the composite z-score in the assay with Albumin (Bos taurus) was -0.39; in [2], -0.15; in assay [3] it was -0.154; in [4] it was 0.713; in assay [5] it was 0.19; in assay [6], -0.402. The composite z-score in the assay on Sam68 (KHDRBS1) was -0.296; in assay [7] it was 0.192; in assay [8], 0.375; in assay [9], -1.24; in [10], -0.533; in assay [11] it was -0.508. Besides, the composite z-score was -0.661 in assay [12]; 1.27 in [13]; 0.866 in assay [14]; 0.299 with Lefty1; -0.478 in assay [16]. In addition, the composite Z-score in assay [1] was -0.122 (inactive). The z-score was 1.46 in assay [15] and -3.64 (inactive) in assay [17].

Regarding `NC(=O)NCC#Cc1ccc2c(c1)[C@]1(C(=O)N2)[C@H](c2ccc(OCCO)cc2)N2[C@H](c3ccccc3)[C@H](c3ccccc3)OC(=O)[C@H]2[C@@H]1C(=O)Nc1nc2ccccc2s1`, the composite z-score with Albumin (Bos taurus) was -0.0355; in assay [2], -0.132; in [3], -0.0629; in assay [4], 0.0165; in assay [5], 0.966; in assay [6], 0.436. For the same compound, the composite z-score with Sam68 (KHDRBS1) was -0.112; in [7], 0.175; in assay [8], 0.0806; in assay [9], -0.609; in assay [10], 0.123; in assay [11] it was 0.0616. The composite z-score is 0.0886 in [12]; 0.923 in assay [13]; -0.292 in [14]; -0.609 in the assay with Lefty1; 0.244 in assay [16]. Moreover, in assay [1], the composite Z-score is -0.883 (inactive). The z-score in assay [15] was -2.17; in assay [17], -2.15 (inactive).

On to `CCCCC(=C=CC[C@@H](O)c1ccc(OCCO)cc1)C[C@@H](O)c1cc(Cl)cc(Cl)c1O`, for which the composite z-score is 0.645 with Albumin (Bos taurus); 0.151 in assay [2]; -0.048 in assay [3]; 0.674 in assay [4]; 0.886 in assay [5]; 0.673 in assay [6]. For the same compound, the composite z-score was 0.661 in the assay with Sam68 (KHDRBS1); -0.101 in assay [7]; 0.486 in assay [8]; 0.155 in [9]; 0.597 in [10]; 0.507 in [11]. For the same compound, the composite z-score in assay [12] came to 0.556; in assay [13] it was 0.63; in [14], 0.594; in the assay on Lefty1, 0.255; in assay [16], 1.21. Further, the composite Z-score in assay [1] is 0.0371 (inactive). The z-score in assay [15] is 1.28; in assay [17] it was -3.02 (inactive).

On to `C=CCN1C(=O)[C@]2(O[C@H](CCn3cc([C@H](O)c4ccccc4)nn3)[C@@H]([Si](C)(C)c3ccc(OC)cc3)[C@@H]2C)c2cc(N3CCOC3=O)ccc21`, for which the composite z-score is 0.318 with Albumin (Bos taurus); -0.272 in [2]; -0.201 in assay [3]; 0.521 in assay [4]; 0.8 in assay [5]; 0.0004 in assay [6]. The composite z-score with Sam68 (KHDRBS1) was 0.745; in [7], -0.526; in assay [8], 0.804; in assay [9], 1.13; in [10] it was 1.13; in [11] it was 0.783. Further, the composite z-score in assay [12] is 0.811; in assay [13], -0.447; in assay [14], -0.408; in the assay on Lefty1, -0.351; in [16], 0.514. For the same compound, in assay [1], the composite Z-score is 0.2 (inactive). The z-score was 1.89 in assay [15] and -0.678 (inactive) in assay [17].

Consider `C=CCC(OC(C)=O)[C@@H]1[C@@H](N(Cc2ccc(-c3ccccc3)cc2)C(=O)c2ccc(-c3ccccc3)cc2)c2cc(OCCCO)ccc2N1C(=O)c1ccc(-c2ccccc2)cc1` (stereo not given in full), for which the composite z-score in the assay with Albumin (Bos taurus) was 0.0452; in [2], 0.11; in assay [3], 0.0086; in assay [4], -0.0914; in assay [5], 0.57; in assay [6], -0.0163. Further, the composite z-score in the assay on Sam68 (KHDRBS1) was -0.821; in [7], 0.0312; in assay [8], -0.473; in [9], -0.726; in [10], 0.274; in assay [11], 0.63. For the same compound, the composite z-score in assay [12] was -0.705; in [13], 0.288; in assay [14] it was -0.215; in the assay on Lefty1 it was -0.418; in [16] it was 0.0316. Further, the composite Z-score in assay [1] was -0.254 (inactive). Also, the z-score in [15] was 2.51; in assay [17], -1.15 (inactive).
